Among the data in article PMC7862700, “An all-to-all approach to the identification of sequence-specific readers for epigenetic DNA modifications on cytosine” are binding signal values, retold here.

Common to all, as to experiment: DAPPL (digital affinity profiling via proximity ligation, sequencing); 10 mM Tris-HCl pH 7.5, 50 mM NaCl, 1 mM DTT, 4% glycerol, room temperature, 30 min; GST-TFs on glutathione beads, 16-mer random dsDNA library, 0.1% formaldehyde crosslink after washing; high values mean tight binding
Conditions in all cases: protein: recombinant; tags: N-terminal GST; dsDNA, one strand shown

One test deals with T1, FLI1 (Homo sapiens, UniProt Q01543 1-452).
T1 sequence: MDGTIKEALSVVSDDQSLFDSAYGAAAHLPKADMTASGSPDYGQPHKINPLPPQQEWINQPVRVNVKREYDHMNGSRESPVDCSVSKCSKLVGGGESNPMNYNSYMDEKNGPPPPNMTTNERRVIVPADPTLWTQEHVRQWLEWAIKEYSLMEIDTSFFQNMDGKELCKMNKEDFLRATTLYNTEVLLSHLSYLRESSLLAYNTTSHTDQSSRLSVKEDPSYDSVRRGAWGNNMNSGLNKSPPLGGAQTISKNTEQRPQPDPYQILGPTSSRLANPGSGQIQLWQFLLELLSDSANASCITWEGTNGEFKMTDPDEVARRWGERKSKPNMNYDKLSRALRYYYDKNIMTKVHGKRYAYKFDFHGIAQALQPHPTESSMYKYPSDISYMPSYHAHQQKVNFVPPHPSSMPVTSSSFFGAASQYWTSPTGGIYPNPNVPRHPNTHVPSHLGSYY
An outline of the steps: (§1)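 After expression in yeast as GST fusions, human transcription factors were bound to glutathione beads, DNA-barcoded and mixed with a tag-only sample. The pools were incubated with 200 nmole of a 16-mer random double-stranded DNA library in Tris/NaCl/DTT/glycerol buffer (30 min, room temperature), washed and crosslinked with 0.1% formaldehyde. Proximity ligation with BsaI/T4 ligase ran for 1 h at 37 °C, before PCR amplification and sequencing on an Illumina NextSeq500. Binding signal is a hexamer's read frequency for a factor divided by its frequency for the tag-only sample.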

The next test deals with T2, ELK1 (Homo sapiens, UniProt P19419 1-428).
T2 sequence: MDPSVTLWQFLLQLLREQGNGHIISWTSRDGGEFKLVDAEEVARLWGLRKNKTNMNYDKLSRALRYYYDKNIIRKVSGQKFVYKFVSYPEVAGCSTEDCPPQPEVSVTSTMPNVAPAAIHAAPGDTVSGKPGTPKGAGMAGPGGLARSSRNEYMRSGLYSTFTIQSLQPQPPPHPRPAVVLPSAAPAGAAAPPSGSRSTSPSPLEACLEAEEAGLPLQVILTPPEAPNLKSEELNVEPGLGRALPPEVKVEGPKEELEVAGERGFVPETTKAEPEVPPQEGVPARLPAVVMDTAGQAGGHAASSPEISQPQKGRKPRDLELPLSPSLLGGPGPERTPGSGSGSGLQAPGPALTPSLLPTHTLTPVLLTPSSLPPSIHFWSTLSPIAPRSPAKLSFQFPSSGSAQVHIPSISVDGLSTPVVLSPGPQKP
Summed up: as §1

A further test deals with T3, GABPA (Homo sapiens, UniProt Q06546 1-454).
T3 sequence: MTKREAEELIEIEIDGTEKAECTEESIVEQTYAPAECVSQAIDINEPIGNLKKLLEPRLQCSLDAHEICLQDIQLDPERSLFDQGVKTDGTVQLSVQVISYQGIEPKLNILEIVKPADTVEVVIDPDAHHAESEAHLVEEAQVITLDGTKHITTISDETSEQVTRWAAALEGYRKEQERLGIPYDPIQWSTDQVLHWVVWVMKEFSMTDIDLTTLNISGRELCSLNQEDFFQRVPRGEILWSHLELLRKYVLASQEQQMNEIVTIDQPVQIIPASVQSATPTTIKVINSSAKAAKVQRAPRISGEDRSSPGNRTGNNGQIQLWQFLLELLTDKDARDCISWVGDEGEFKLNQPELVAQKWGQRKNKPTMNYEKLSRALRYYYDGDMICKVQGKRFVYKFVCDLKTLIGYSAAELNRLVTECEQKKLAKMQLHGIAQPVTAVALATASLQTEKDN
Summed up:
as §1

In another test the target is T4, ERG (Homo sapiens, UniProt P11308 1-479).
T4 sequence: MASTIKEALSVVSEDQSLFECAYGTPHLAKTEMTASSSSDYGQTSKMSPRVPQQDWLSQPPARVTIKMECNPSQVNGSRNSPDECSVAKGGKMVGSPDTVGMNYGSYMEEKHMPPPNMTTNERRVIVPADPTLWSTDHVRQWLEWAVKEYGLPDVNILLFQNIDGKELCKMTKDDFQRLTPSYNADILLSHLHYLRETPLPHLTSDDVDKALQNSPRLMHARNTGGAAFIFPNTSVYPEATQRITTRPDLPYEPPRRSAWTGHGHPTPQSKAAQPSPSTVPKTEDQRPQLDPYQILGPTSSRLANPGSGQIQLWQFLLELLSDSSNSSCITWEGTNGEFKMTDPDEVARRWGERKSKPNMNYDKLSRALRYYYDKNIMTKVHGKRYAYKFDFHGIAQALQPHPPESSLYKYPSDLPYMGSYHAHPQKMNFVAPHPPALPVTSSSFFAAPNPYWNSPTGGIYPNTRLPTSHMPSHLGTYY
Summed up: as §1

In a further test the target is ELF1 (Homo sapiens, UniProt P32519 1-619). An outline of the steps: as §1
In another test the target is T5, EHF (Homo sapiens, UniProt Q9NZC4 1-300).
T5 sequence: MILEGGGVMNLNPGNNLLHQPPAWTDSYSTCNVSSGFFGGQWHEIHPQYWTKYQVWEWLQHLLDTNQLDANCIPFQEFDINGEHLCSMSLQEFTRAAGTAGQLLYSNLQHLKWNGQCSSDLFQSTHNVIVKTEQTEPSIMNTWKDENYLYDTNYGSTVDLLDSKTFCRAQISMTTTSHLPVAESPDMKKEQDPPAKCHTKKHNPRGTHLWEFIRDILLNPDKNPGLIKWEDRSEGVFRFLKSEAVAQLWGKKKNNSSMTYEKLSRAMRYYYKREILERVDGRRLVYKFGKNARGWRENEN
Summed up: as §1

Another test deals with SPIB (Homo sapiens, UniProt Q01892 1-262). An outline of the steps: as §1
Another test has as its target T6, FEV (Homo sapiens, UniProt Q99581 1-238).
T6 sequence: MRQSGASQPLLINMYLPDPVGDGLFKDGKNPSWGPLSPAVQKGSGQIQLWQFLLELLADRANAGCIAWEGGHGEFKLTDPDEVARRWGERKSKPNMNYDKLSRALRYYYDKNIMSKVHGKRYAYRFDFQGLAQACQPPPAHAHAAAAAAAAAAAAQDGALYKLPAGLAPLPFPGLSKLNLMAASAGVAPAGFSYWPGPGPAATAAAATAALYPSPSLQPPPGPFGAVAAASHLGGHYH
An outline of the steps:
as §1

The target in the next test is ETV5 (Homo sapiens, UniProt P41161 1-510). Summed up: as §1
The target in the next test is T7, SPIC (Homo sapiens, UniProt Q8N5J4 1-248).
T7 sequence: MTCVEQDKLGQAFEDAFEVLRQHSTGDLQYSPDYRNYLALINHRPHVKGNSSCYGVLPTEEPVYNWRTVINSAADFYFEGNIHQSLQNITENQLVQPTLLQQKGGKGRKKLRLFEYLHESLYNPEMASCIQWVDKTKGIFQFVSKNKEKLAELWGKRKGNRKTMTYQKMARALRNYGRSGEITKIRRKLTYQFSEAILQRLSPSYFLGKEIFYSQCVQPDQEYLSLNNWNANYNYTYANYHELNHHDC
An outline of the steps:
as §1

The next test addresses ELF4 (Homo sapiens, UniProt Q99607 1-663). Summed up:
as §1

For a further test, the target named is T8, ERF (Homo sapiens, UniProt P50548 1-548).
T8 sequence: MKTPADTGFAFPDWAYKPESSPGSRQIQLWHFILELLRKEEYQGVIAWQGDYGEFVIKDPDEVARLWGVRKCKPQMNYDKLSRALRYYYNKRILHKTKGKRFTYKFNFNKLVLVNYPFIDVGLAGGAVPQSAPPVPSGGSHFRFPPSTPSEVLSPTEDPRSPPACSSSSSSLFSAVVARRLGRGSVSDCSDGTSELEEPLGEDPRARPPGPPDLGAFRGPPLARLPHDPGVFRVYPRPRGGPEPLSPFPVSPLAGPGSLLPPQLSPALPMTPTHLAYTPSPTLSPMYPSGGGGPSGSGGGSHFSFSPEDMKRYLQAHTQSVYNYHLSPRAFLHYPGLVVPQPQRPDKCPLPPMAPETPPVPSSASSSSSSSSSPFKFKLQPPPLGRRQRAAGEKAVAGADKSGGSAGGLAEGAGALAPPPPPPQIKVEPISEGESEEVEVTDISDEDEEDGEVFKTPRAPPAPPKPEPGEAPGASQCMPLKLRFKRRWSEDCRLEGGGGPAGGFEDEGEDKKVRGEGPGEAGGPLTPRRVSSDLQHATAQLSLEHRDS
Summed up: as §1

For another test, the target named is T9, ETV3L (Homo sapiens, UniProt Q6ZN32 1-361).
T9 sequence: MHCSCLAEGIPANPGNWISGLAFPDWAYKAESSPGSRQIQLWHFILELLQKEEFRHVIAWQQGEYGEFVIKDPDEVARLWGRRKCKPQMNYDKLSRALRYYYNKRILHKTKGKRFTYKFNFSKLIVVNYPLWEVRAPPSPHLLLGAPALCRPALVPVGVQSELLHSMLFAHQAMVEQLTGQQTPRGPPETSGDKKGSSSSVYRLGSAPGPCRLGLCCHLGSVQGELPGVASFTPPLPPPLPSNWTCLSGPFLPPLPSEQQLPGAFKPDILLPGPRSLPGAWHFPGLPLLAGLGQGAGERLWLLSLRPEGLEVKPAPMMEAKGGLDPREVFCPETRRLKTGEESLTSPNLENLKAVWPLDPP
An outline of the steps: as §1

The target in a further test is T10, ETS2 (Homo sapiens, UniProt P15036 1-469).
T10 sequence: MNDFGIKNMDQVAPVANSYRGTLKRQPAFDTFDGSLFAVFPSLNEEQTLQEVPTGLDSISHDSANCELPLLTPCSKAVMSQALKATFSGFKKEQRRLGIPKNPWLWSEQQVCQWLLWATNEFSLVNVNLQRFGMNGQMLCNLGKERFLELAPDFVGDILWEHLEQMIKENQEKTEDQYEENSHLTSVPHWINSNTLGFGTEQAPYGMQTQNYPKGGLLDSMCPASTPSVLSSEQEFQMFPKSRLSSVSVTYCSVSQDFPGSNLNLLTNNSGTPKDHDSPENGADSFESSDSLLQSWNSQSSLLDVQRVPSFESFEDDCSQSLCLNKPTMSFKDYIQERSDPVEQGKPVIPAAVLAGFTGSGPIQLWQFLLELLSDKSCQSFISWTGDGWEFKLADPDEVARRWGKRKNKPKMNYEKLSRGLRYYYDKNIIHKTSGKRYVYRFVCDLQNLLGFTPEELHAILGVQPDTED
Summed up:
as §1

Another test addresses T11, ELF5 (Homo sapiens, UniProt Q9UKW6-2 1-255).
T11 sequence: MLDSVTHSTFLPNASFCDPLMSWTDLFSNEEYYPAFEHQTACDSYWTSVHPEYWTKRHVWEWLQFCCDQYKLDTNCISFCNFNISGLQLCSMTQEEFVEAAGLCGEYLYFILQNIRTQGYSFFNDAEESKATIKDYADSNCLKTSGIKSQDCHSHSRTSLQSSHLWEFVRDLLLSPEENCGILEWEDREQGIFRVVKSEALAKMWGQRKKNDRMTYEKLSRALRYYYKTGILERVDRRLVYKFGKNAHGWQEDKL
An outline of the steps: as §1

In the next test the target is T12, ETV3 (Homo sapiens, UniProt P41162-2 1-143).
T12 sequence: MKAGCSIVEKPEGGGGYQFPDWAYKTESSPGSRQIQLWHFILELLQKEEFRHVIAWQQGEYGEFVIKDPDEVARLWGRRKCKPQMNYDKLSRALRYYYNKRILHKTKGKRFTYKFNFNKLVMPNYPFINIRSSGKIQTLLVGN
An outline of the steps:
as §1

In another test the target is ETV6 (Homo sapiens, UniProt P41212 1-452). Summed up:
as §1

Sequence of ETV5 (P41161 whole entry): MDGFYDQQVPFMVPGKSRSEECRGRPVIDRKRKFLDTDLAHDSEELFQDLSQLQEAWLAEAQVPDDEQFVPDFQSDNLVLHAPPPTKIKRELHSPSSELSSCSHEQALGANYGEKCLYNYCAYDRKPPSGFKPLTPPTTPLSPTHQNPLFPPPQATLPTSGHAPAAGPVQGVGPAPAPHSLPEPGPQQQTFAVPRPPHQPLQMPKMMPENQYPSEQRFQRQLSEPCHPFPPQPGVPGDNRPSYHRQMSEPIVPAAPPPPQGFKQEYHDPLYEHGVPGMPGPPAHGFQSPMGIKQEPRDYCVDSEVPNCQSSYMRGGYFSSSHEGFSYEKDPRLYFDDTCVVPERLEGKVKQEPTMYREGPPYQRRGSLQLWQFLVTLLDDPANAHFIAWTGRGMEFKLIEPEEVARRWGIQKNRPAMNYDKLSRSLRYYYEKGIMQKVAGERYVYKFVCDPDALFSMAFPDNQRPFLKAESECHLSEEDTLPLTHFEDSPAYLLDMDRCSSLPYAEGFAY
Sequence of ETV6 (P41212 whole entry): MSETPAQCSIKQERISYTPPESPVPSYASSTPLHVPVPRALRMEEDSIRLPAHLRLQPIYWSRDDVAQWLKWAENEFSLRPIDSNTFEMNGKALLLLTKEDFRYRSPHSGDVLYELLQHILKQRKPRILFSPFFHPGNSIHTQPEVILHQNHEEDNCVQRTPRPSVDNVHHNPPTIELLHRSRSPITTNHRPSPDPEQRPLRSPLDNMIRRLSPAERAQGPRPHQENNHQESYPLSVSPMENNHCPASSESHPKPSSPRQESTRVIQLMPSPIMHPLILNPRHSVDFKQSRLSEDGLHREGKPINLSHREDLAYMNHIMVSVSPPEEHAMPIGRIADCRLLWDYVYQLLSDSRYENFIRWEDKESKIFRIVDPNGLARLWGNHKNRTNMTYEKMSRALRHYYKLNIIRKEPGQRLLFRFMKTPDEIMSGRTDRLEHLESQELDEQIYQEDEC
Sequence of ELF1 (P32519 whole entry): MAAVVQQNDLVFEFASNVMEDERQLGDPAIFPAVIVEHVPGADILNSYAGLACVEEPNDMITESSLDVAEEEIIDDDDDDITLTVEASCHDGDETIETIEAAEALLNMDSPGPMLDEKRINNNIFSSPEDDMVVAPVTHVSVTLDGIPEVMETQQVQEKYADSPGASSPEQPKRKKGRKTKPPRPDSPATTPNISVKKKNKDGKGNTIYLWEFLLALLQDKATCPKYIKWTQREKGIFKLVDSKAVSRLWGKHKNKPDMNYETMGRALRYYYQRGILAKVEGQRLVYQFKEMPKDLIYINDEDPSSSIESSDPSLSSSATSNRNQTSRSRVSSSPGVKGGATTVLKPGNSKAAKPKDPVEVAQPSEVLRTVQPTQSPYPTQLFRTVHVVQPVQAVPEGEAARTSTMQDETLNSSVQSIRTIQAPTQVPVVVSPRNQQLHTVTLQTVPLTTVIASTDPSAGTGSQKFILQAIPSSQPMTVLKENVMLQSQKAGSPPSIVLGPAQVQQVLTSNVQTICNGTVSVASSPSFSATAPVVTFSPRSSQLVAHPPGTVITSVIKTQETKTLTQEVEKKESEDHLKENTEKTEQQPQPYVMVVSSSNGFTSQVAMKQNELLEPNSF
Sequence of SPIB (Q01892 whole entry): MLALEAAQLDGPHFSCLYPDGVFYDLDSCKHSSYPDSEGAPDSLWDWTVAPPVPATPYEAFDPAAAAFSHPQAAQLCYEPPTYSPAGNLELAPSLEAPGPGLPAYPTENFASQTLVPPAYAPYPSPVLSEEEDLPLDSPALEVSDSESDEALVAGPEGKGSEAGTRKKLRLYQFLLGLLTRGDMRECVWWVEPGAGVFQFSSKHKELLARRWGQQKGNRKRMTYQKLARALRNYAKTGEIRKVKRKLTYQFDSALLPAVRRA
Sequence of ELF4 (Q99607 whole entry): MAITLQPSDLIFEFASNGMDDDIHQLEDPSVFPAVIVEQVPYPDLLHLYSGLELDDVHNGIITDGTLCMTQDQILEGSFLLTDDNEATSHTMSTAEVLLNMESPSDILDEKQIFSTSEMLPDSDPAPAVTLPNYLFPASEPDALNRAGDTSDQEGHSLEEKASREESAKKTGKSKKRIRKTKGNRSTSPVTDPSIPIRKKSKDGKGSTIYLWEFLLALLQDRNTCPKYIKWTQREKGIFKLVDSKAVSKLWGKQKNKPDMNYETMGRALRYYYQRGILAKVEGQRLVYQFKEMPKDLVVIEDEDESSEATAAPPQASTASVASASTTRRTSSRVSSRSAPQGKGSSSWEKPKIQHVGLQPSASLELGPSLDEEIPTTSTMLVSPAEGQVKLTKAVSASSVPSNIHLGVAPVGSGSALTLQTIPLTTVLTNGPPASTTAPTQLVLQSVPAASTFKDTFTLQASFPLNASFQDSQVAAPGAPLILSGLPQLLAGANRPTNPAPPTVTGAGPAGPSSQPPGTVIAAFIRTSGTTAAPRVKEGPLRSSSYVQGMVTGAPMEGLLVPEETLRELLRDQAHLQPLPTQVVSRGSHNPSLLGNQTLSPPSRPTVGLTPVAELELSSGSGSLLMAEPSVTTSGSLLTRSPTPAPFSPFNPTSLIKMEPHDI

With CCGCTG, the binding signal with FLI1 was 1.13 fold enrichment (6-mer frequency, TF over GST control); in the test with ELK1 it was 1.03 fold enrichment (6-mer frequency, TF over GST control); with GABPA it was 1.02 fold enrichment (6-mer frequency, TF over GST control); with ERG, 1.05 fold enrichment (6-mer frequency, TF over GST control); with ELF1, 1 fold enrichment (6-mer frequency, TF over GST control); with EHF it was 1.05 fold enrichment (6-mer frequency, TF over GST control). For the same sequence, the binding signal with SPIB was 1.07 fold enrichment (6-mer frequency, TF over GST control); with FEV, 1.11 fold enrichment (6-mer frequency, TF over GST control); with ETV5 it was 1.06 fold enrichment (6-mer frequency, TF over GST control); with SPIC, 1.08 fold enrichment (6-mer frequency, TF over GST control); with ELF4, 1.06 fold enrichment (6-mer frequency, TF over GST control); with ERF it was 1.03 fold enrichment (6-mer frequency, TF over GST control). Also, the binding signal in the test with ETV3L was 1.04 fold enrichment (6-mer frequency, TF over GST control); with ETS2 it was 1.06 fold enrichment (6-mer frequency, TF over GST control); with ELF5, 1.03 fold enrichment (6-mer frequency, TF over GST control); in the test with ETV3 it was 1.08 fold enrichment (6-mer frequency, TF over GST control); with ETV6, 1.11 fold enrichment (6-mer frequency, TF over GST control).
